Data from PubChem BioAssay (Tox21).
Results filed as inconclusive are left out. Active and inactive are the calls of the source. Unless noted, the call rests on the fitted dose curve. Where a SMILES comes first, the peptide text is derived from it. [ ]: non-standard residue; d: D form. pGlu = O=C1CC[C@@H](C(=O)O)N1

Columns and labels:
[1] = qHTS assay to identify small molecule antagonists of the sonic hedgehog signaling (Shh) pathway (AID 1259369); further: nearly all actives have a fitted effect of over 45% in size
Summary of the method: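 NIH/3T3-derived 3T3Gli1-Luc cells with stably integrated Gli1-Luc reporter were preincubated 4hr at 37 C, then given compounds in DMSO plus Shh conditioned medium and incubated 24hr. Firefly luciferase luminescence read after 30min reagent at room temperature.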

[2] = molecular target: Estrogen receptor beta (Homo sapiens) (UniProt Q92731); test: qHTS assay to identify small molecule agonists of the estrogen receptor beta (ER-beta) signaling pathway (AID 1259377; active means well fitted activation curve with a large enough effect in the signal ratio in the repeat runs, not every such curve was filed as active; the % refers to the signal ratio)
Summary of the method: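 In HEK293T cells bearing a UAS-beta-lactamase reporter under ER-beta control, DMSO-delivered compounds were incubated for 16 hr at 37C. Activity was detected as fluorescence 2 hours after LiveBLAzer B/G FRET substrate addition.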

[3] = molecular target: Estrogen receptor beta (Homo sapiens) (UniProt Q92731); test: qHTS assay to identify small molecule antagonists of the estrogen receptor beta (ER-beta) signaling pathway (AID 1259378; active means well fitted inhibition curve with a large enough effect in the signal ratio in the repeat runs, not every such curve was filed as active; the % refers to the signal ratio)
Summary of the method: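 Antagonist mode: compounds added to beta-lactamase reporter HEK293T ER-beta-UAS cells stimulated with E2 (1nM final), 16 hr at 37C. LiveBLAzer B/G FRET substrate, 2 hours room temperature, fluorescence read-out.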

[4] = qHTS assay to identify small molecule agonists of the androgen receptor (AR) signaling pathway in the presence of an antagonist - cell viability counter screen (AID 1259379; active means well fitted curve in the direction sought with a large enough effect in the repeat runs; an effect the other way counts as inactive or inconclusive; further: series mostly up to about 92 µM; nearly all actives have a fitted effect of over 25% in size)
Summary of the method: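 MDA-kb2 human breast carcinoma cells (stable MMTV-luciferase, AR/GR responsive) were seeded 3,000 cells/well, pre-incubated 5 hr at 37C without CO2, then given 3.0uM nilutamide and compounds at 15 concentrations for 16 hr. Viability was read by CellTiter-Fluor fluorescence.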

[5] = qHTS assay to identify small molecule agonists of the estrogen receptor beta (ER-beta) signaling pathway - cell viability counter screen (AID 1259380; active means well fitted curve in the direction sought with a large enough effect in the repeat runs; an effect the other way counts as inactive or inconclusive; further: nearly all actives have a fitted effect of over 30% in size)
Summary of the method: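 ER-beta-UAS-bla HEK293T cells in medium with 2% charcoal-stripped FBS were preincubated 6 hr at 37C, dosed with compound in DMSO for 16 hr, then after the bla read, CellTiter-Glo was added for 30 min at room temperature; luminescence recorded.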

[6] = qHTS assay to identify small molecule antagonists of the estrogen receptor beta (ER-beta) signaling pathway - cell viability counter screen (AID 1259382; active means well fitted curve in the direction sought with a large enough effect in the repeat runs; an effect the other way counts as inactive or inconclusive;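 further: HEK293T cells carrying ER-beta-UAS-bla reporter stimulated with estradiol; series mostly up to about 92 µM; nearly all actives have a fitted effect of over 55% in size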)
Summary of the method: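 ER-beta-UAS-bla HEK293T cells (2,000/well, 2% charcoal-stripped FBS) were pre-incubated 6 hr at 37C, then given compound plus 1nM final 17-beta-estradiol for 16 hr. Viability was read in the same wells by CellTiter-Glo luminescence after 30 min at room temperature.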

[7] = molecular target: Estrogen receptor (Homo sapiens) (UniProt P03372); test: qHTS assay to identify small molecule agonists of the estrogen receptor alpha (ER-alpha) signaling pathway in the presence of an antagonist (AID 1259383); further: top concentration of the series differs between compounds; nearly all actives have a fitted effect of over 15% in size
Summary of the method: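 VM7Luc4E2 cells (endogenous full-length ER-alpha, 4×ERE-luciferase) were precultured 5 days in phenol red-free medium with 10% charcoal-stripped FBS, given 10.0nM ICI-182,780 (final), then treated with compounds at 15 concentrations for 22hr at 37C; luminescence read with ONE-Glo.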

[8] = qHTS assay to identify small molecule agonists or antagonists of the thyroid stimulating hormone receptor (TSHR) signaling pathway - wild type cell line counter screen (AID 1259384)
Summary of the method: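 Counter screen in untransfected Hek293: compounds (15-point titration, triplicate) plus phosphodiesterase inhibitor Ro20-1724 added after 18 h plating; 30 min RT. Intracellular cAMP via competitive d2/cryptate immunoassay, 1 h incubation.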

[9] = molecular target: Thyrotropin receptor (Homo sapiens) (UniProt P16473); test: qHTS assay to identify small molecule antagonists of the thyroid stimulating hormone receptor (TSHR) signaling pathway (AID 1259385); further: nearly all actives have a fitted effect of over 20% in size
Summary of the method: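 Antagonist mode: compound-treated TSHR-expressing HEK293 cells were stimulated with 1.5 ng/mL TSH (final) in presence of Ro20-1724 for 30 min at RT. HTRF cAMP detection after 1 h; each compound tested at 15 concentrations, triplicate.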

[10] = qHTS assay to identify small molecule agonists of the estrogen receptor alpha (ER-alpha) signaling pathway in the presence of an antagonist - cell viability counter screen (AID 1259386; active means well fitted curve in the direction sought with a large enough effect in the repeat runs; an effect the other way counts as inactive or inconclusive;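 further: series mostly up to about 92 µM; cells exposed to compounds for 22 h at 37 °C before the viability read; nearly all actives have a fitted effect of over 30% in size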)
Summary of the method: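 VM7Luc4E2 cells (endogenous full-length ER-alpha, 4×ERE-luciferase) were held 5 days in phenol red-free medium with 10% charcoal-stripped FBS, plated, then given 10.0nM ICI-182,780 and compounds at 15 concentrations for 22hr at 37C; viability read by CellTiter-Fluor fluorescence.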

[11] = molecular target: Progesterone receptor (Homo sapiens) (UniProt P06401); test: qHTS assay to identify small molecule antagonists of the progesterone receptor (PR) signaling pathway (AID 1346795; active means well fitted inhibition curve with a large enough effect in the signal ratio in the repeat runs, not every such curve was filed as active; the % refers to the signal ratio)
Summary of the method: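 Inhibition of R5020-induced (1 nM final) beta-lactamase reporter signal in PR-UAS-bla HEK293T cells was scored by FRET fluorescence after overnight (16 hr) compound treatment.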

[12] = qHTS assay to identify small molecule antagonists of the progesterone receptor (PR) signaling pathway - cell viability counter screen (AID 1346798; active means well fitted curve in the direction sought with a large enough effect in the repeat runs; an effect the other way counts as inactive or inconclusive; further: series mostly up to about 92 µM; nearly all actives have a fitted effect of over 50% in size)
Summary of the method: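 ATP content as viability readout: CellTiter-Glo luminescence, 30 min room temperature, in PR-UAS-bla HEK293T cells after 16 hr compound/R5020 treatment at 37C and 5% CO2.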

[13] = qHTS assay to identify small molecule agonists of the progesterone receptor (PR) signaling pathway - cell viability counter screen (AID 1346799); further: nearly all actives have a fitted effect of over 45% in size
Summary of the method: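 Cytotoxicity in PR-bla HEK293T cells: 16 h compound, 37C; CellTiter-Glo added post-FRET read; luminescence after 30 min RT.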

[14] = qHTS assay to identify small molecule antagonists of the TGF-beta/Smad signaling pathway - cell viability counter screen (AID 1346824; active means well fitted curve in the direction sought with a large enough effect in the repeat runs; an effect the other way counts as inactive or inconclusive; further: nearly all actives have a fitted effect of over 50% in size)
Summary of the method: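 Cytotoxicity counter-screen run in the same wells as the beta-lactamase Smad reporter read: CellTiter-Glo luminescence after 30 min at room temperature. HEK 293T SBE-bla cells had 5 hr compound exposure at 37 C with TGF-beta1 (0.25 ng/mL stock).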

[15] = qHTS assay to identify small molecule agonists of the TGF-beta/Smad signaling pathway (AID 1346859; active means well fitted activation curve with a large enough effect in the signal ratio in the repeat runs, not every such curve was filed as active; the % refers to the signal ratio; further: series mostly up to about 77 µM)
Summary of the method: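 Stable Smad binding element-beta-lactamase HEK 293T cells; 5 hr compound exposure at 37 C under 5% CO2; 2 hr room-temperature substrate step; fluorescence excited at 405 nm, collected at 460 nm and 530 nm.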

[16] = molecular target: Thyrotropin-releasing hormone receptor (Homo sapiens) (UniProt P34981); test: qHTS assay to identify small molecule agonists of the thyrotropin-releasing hormone receptor (TRHR) signaling pathway (AID 1346891); further: series mostly up to about 58 µM
Summary of the method: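 In 1536-format, 1500 TRHR-Hek293 cells per well grew 18 h, took up calcium dye for 2 h at 37 °C, received compound, and were read kinetically; 15-point titrations, triplicates.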

[17] = molecular target: Progesterone receptor (Homo sapiens) (UniProt P06401); test: qHTS assay to identify small molecule agonists of the progesterone receptor (PR) signaling pathway (AID 1346784); further: nearly all actives have a fitted effect of over 30% in size
Summary of the method: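 Using charcoal-stripped serum (2%) to limit endogenous steroids, PR-UAS-bla HEK 293T cells received compounds for 16 hr at 37C after 6 hr plating; beta-lactamase FRET fluorescence was recorded following 2 hr substrate loading at room temperature.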

[18] = qHTS assay to identify small molecule agonists of the TGF-beta/Smad signaling pathway - cell viability counter screen (AID 1346829; active means well fitted curve in the direction sought with a large enough effect in the repeat runs; an effect the other way counts as inactive or inconclusive; further: top concentration of the series differs between compounds; nearly all actives have a fitted effect of over 45% in size)
Summary of the method: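 Tox21 qHTS format: SBE-bla HEK 293T cells treated with DMSO-dissolved compounds for 5 hr; CellTiter-Glo luminescence after 30 min at room temperature.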

[19] = molecular target: Thyrotropin-releasing hormone receptor (Homo sapiens) (UniProt P34981); test: qHTS assay to identify small molecule antagonists of the thyrotropin-releasing hormone receptor (TRHR) signaling pathway (AID 1346877; active means well fitted inhibition curve with a large enough effect in the repeat runs, not every such curve was filed as active; further: series mostly up to about 51 µM)
Summary of the method: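 TRHR-expressing HEK293 cells were seeded, cultured 18 h at 37 °C, then loaded with calcium dye for 2 h. Compounds were pre-incubated 5 min at room temperature before 1 nM TRH (final) was added, and kinetic fluorescence was recorded for 3 min.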

[20] = molecular target: Androgen receptor (Homo sapiens) (UniProt P10275); test: qHTS assay to identify small molecule agonists of the androgen receptor (AR) signaling pathway in the presence of an antagonist (AID 1259381); further: nearly all actives have a fitted effect of over 15% in size
Summary of the method: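 MDA-kb2 human breast carcinoma cells carrying an MMTV-luciferase reporter (AR- and GR-responsive) were treated with compounds at 15 concentrations plus 3.0uM final nilutamide for 16hr at 37C without CO2; luminescence was read after ONE-Glo addition.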

Measured: Potency

Chain of Progesterone receptor (Homo sapiens) (P06401 whole entry, looked up): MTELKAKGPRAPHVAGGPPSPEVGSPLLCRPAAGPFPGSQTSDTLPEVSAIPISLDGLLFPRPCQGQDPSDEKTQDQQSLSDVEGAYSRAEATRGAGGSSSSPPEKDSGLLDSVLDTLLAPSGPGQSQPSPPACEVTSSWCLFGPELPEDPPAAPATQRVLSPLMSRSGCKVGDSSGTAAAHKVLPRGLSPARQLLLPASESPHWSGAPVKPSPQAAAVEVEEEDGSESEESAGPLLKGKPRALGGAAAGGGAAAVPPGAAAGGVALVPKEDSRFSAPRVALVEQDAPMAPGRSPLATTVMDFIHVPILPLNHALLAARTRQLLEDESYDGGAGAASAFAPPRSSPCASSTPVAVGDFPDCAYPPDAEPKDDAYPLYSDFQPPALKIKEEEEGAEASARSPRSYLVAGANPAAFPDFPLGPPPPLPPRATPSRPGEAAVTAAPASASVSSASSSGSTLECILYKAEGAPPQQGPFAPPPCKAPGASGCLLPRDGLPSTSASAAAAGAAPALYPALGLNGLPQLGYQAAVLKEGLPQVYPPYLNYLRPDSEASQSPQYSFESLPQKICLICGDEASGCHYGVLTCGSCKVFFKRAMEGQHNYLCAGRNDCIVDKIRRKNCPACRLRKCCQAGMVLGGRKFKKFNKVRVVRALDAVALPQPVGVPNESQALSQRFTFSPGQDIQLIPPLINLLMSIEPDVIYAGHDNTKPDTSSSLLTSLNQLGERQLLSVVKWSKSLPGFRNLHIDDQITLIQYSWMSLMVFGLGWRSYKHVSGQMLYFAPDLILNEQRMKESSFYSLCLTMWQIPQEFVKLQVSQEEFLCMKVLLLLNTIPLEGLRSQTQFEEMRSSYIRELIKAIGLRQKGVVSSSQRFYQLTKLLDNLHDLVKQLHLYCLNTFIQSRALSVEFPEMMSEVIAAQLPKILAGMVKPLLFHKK
Chain of Estrogen receptor beta (Homo sapiens) (Q92731 whole entry, looked up): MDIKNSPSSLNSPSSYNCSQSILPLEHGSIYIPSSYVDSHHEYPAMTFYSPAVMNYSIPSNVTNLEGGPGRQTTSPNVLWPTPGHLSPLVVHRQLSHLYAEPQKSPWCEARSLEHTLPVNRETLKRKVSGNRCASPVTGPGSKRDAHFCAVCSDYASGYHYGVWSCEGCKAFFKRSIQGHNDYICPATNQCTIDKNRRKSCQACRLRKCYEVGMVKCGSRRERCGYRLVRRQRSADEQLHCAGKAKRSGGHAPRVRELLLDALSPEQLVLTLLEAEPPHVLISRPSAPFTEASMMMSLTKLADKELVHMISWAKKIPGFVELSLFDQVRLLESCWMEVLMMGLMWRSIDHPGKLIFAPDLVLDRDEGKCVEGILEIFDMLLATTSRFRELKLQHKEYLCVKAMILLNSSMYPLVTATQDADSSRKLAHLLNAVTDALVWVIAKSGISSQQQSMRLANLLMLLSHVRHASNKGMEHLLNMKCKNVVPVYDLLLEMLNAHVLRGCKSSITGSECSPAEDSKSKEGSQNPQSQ
Chain of Androgen receptor (Homo sapiens) (P10275 whole entry, looked up): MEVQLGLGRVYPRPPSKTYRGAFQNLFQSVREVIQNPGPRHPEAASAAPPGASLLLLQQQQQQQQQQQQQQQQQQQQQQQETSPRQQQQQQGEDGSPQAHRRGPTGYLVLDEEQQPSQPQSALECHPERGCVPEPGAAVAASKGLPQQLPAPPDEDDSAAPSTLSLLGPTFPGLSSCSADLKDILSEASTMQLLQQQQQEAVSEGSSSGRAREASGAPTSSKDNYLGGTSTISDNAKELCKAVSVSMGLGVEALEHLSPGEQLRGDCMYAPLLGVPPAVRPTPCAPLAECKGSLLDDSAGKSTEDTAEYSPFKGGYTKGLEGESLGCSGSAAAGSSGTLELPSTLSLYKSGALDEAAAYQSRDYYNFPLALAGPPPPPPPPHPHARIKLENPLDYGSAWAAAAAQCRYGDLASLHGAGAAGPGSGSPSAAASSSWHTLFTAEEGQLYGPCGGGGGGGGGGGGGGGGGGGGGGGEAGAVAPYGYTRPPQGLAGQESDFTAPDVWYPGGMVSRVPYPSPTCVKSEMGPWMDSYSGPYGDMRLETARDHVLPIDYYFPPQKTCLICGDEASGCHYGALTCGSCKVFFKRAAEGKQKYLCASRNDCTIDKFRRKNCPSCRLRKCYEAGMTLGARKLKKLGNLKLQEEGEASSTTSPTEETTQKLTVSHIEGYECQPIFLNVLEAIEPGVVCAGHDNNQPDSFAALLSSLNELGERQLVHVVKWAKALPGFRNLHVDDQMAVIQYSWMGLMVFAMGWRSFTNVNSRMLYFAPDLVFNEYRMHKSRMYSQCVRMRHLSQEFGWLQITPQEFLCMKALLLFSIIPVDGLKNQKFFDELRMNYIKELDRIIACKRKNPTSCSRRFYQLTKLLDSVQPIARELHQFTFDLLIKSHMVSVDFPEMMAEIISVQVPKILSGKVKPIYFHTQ
Chain of Thyrotropin-releasing hormone receptor (Homo sapiens) (P34981 whole entry, looked up): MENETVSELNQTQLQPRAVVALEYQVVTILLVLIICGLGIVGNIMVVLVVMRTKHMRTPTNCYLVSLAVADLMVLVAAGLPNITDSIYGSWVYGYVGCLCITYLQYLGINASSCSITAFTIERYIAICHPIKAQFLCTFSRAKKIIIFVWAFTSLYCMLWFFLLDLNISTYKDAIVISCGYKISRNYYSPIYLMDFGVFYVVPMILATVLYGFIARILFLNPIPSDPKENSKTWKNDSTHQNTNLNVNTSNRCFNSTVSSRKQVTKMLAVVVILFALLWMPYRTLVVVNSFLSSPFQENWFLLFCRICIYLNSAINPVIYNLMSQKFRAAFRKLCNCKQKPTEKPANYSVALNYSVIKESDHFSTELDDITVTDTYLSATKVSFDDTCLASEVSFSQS
Chain of Estrogen receptor (Homo sapiens) (P03372 whole entry, looked up): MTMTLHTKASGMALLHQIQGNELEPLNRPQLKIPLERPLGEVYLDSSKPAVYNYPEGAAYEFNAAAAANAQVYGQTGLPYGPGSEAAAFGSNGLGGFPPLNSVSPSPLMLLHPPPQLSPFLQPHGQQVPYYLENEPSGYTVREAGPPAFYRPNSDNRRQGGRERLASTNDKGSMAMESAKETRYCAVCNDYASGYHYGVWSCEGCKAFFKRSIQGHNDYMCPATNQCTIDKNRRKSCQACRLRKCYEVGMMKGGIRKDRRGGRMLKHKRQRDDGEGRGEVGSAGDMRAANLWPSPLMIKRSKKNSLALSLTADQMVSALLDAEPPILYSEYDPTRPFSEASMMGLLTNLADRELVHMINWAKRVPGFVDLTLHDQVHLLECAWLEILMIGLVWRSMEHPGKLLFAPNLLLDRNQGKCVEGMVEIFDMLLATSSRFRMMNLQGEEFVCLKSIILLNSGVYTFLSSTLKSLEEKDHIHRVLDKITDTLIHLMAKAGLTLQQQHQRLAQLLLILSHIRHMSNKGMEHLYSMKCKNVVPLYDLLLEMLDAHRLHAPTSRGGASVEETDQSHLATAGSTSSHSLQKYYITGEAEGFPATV
Chain of Thyrotropin receptor (Homo sapiens) (P16473 whole entry, looked up): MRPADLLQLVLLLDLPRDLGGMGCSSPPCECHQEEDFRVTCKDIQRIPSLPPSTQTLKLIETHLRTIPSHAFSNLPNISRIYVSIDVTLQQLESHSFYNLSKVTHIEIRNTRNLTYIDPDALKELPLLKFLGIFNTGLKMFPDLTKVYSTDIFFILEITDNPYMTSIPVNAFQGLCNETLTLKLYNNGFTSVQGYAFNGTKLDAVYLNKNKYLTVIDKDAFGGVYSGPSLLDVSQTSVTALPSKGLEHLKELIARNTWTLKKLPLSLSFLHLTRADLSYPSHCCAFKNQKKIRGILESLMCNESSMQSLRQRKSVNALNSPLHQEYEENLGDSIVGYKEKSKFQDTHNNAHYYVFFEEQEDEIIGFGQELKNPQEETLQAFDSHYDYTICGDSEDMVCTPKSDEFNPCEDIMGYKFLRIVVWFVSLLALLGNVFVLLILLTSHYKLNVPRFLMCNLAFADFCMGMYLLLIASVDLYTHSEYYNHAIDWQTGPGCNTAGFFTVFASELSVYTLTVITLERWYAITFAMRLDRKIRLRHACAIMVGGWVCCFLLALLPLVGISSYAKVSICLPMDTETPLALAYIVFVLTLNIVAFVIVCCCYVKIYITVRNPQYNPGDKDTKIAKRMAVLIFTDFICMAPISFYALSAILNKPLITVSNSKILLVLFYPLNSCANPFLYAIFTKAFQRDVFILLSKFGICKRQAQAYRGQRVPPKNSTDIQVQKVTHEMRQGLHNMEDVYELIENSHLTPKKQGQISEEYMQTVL

COc1cc(-c2ccc(=O)[nH]n2)ccc1OC(F)F
not listed: [17] | [18] | [19] | [20]
inactive: all other assays above

[K+]
not listed: [8] | [20]
inactive: all other assays above

NS(=O)(=O)Cc1noc2ccccc12
not listed: [6] | [7] | [16] | [18] | [19]
inactive: all other assays above

Cc1ccc(-c2ncc(Cl)cc2-c2ccc(S(C)(=O)=O)cc2)cn1
not listed: [13] | [17]
inactive: all other assays above

O=C(CO)[C@@H](O)[C@H](O)[C@H](O)CO
not listed: [18] | [20]
inactive: all other assays above

CCOc1c(N2CCOCC2)cnn(C)c1=O
not listed: [8] | [11] | [19]
inactive: all other assays above

CC1(C)OC[C@@H](COC(=O)CCc2ccc(OC[C@@H](O)CNCCNC(=O)N3CCOCC3)cc2)O1
not listed: [6]
inactive: all other assays above

CCNC(=O)[C@@H]1CCCN1C(=O)[C@H](CCCN=C(N)N)NC(=O)[C@H](CC(C)C)NC(=O)CNC(=O)[C@H](Cc1ccc(O)cc1)NC(=O)[C@H](CO)NC(=O)[C@H](Cc1c[nH]c2ccccc12)NC(=O)[C@H](Cc1cnc[nH]1)NC(=O)[C@@H]1CCC(=O)N1 ([pGlu]HWSYGLRP-NHEt)
not listed: [16] | [18] | [19] | [20]
inactive: all other assays above
